This note sets out measurements from PubChem BioAssay (NCATS).

Molecules are shown by their SMILES. Values without a mark were called inactive. The call rests on the fitted dose curve; in most records, active means well fitted curve in the direction sought with a large enough effect; inconclusive means small, poorly fitted or top-dose-only effect, or effect the other way, or another doubt; inactive means no such curve, though single readings can be large or run the other way.

This test is described as follows: Inducers of the Endoplasmic Reticulum Stress Response (ERSR) in human glioma: Validation (AID 504836). Further: 0% is about no effect. As to conditions: human glioma cells, ER stress response reporter; series mostly up to 38.3 µM; activation: at the top concentration. The procedure, abridged: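 ERSR induction read as luciferase luminescence (Bright-Glo, 10 min at room temperature) in stably transfected human U87-MG glioma cells exposed to compounds for 16 h, using GRP78 as sensor.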
Take `COc1ccc2[nH]cc(CCNC(C)=O)c2c1`: the “activation” value is -3.55%. For the compound `CN(C)CCOC(=O)COc1ccc(Cl)cc1`, the “activation” value is 0.5%. For `CC(CCc1ccccc1)NCC(O)c1ccc(O)c(C(N)=O)c1` (stereo not drawn) the value was -1.24%; for `O=C1NCC2(CCN(CCc3ccccc3)CC2)O1`, -1.8%; for `Clc1cccc(Cl)c1NC1=NCCN1`, -1.88%. The same measure for `NC1CCN(c2cccc(Cl)n2)CC1`: -2.43%; for `CCn1nc(C(=O)O)c(=O)c2cc3c(cc21)OCO3`: -3.52%; for `CC(=O)c1ccc(S(=O)(=O)NC(=O)NC2CCCCC2)cc1`: 1.16%.

For the compound `CC(=O)Oc1cc(C(C)C)c(OCCN(C)C)cc1C`, the “activation” value is -2.7%. The same measure for `CCN(CC)C(=O)c1ccc(O)c(OC)c1`: -3.7%; for `Nc1ccc(S(=O)(=O)Nc2ccnn2-c2ccccc2)cc1`: -2.81%; for `O=C(O)CN(CCN(CC(=O)O)CC(=O)O)CCN(CC(=O)O)CC(=O)O`: -2.97%. Take `NCCCNCCSP(=O)(O)O`: the “activation” value is 1.55%. Turning to `NC(=O)N1c2ccccc2C=Cc2ccccc21`, the “activation” value is -4.4%. The same measure for `CC(N=C(NC#N)Nc1ccncc1)C(C)(C)C` (stereo not drawn): -4.53%; for `CCCNC(C)C(=O)Nc1ccccc1C` (stereo not drawn): -2.81%; for `CCCCCCCCCCCCCCCC(=O)NCCO`: -1.91%. `Cc1ccc(Cl)c(Nc2ccccc2C(=O)O)c1Cl`: the “activation” value is 3.82%.
